Assay [1] addresses Estrogen receptor (Homo sapiens) (UniProt P03372). Nature of the assay: qHTS assay for small molecule antagonists of estrogen receptor alpha signaling (AID 588513; active = well fitted curve in the direction sought with a large enough effect in the signal ratio, with a control signal flat, not every such curve was filed as active; the % refers to the signal ratio; also: % is scaled to controls: 0 for no effect and ±100 for the full control effect). The method in brief: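 ER-alpha-UAS-bla GripTite HEK 293 cells in 2% charcoal/dextran-treated FBS medium; compounds titrated (1:2, duplicate), then stimulated with 0.5 nM 17-beta-estradiol for 18 h at 37C. CCF4 beta-lactamase fluorescence; Hill-fit IC50 and efficacy.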
For orientation: In qHTS, concentration-response curves come from the screen itself.

Assay [2] has the same target. Briefly: qHTS assay for small molecule agonists of estrogen receptor alpha signaling (AID 588514; calls by dose curve;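 also: 0% = vehicle only and 100% = reference agonist; nearly all actives have a fitted effect of over 70% in size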). Summed up:
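Reporter-gene assay. […] controls beta-lactamase in HEK 293 GripTite cells; after 18 hrs with compound, CCF4 substrate is added for 2 hrs and fluorescence is read.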

Assay [3] has as its target Glucocorticoid receptor (Homo sapiens) (UniProt P04150). Nature of the assay: qHTS assay for small molecule agonists of glucocorticoid receptor signaling (AID 588532; active = well fitted curve in the direction sought with a large enough effect in the signal ratio, with a control signal flat; the % refers to the signal ratio;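 also: 100% = dexamethasone at 0.1 µM and 0% = DMSO only wells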). The settings on record: HeLa MMTV-bla, beta-lactamase ratio, agonist, 18 h; stronger effect = higher value; percent of dexamethasone control, DMSO zero. Summed up: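 Using MMTV-bla HeLa cells in medium with 1% stripped FBS and 25 mM HEPES, compounds were titrated and incubated overnight-length (18 h). Beta-lactamase cleavage of CCF4 was quantified by dual-emission fluorescence.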

Assay [4] deals with Peroxisome proliferator-activated receptor gamma (Homo sapiens) (UniProt P37231). Briefly: qHTS assay for small molecule agonists of peroxisome proliferator-activated receptor gamma signaling (AID 588536; active = well fitted curve in the direction sought with a large enough effect in the signal ratio, with a control signal flat, not every such curve was filed as active; the % refers to the signal ratio;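 also: 0% = DMSO basal wells and 100% = rosiglitazone at 2 µM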). Summed up:
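HEK293 UAS-bla reporter line, 1% charcoal/dextran FBS; titration, 16 h, 37 C; CCF4 loading 2 h RT; fluorescence 460/530 nm. Normalized to rosiglitazone 2 uM = 100%, DMSO = 0%.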

Assay [5] can be described thus: qHTS assay for small molecule agonists of retinoid X receptor alpha signaling (AID 588544). The note with it: HEK293T RXRa-UAS-bla, beta-lactamase reporter, 18 h; 530 nm emission.
Assay [6] addresses Thyroid hormone receptor beta (Homo sapiens) (UniProt P10828). Nature of the assay: qHTS assay for small molecule agonists of thyroid hormone receptor beta signaling (AID 588545; calls by dose curve;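 also: 0% = DMSO only and 100% = 10 nM T3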). The method in brief:
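Stimulation of a TR-driven beta-lactamase reporter was quantified in GripTite HEK 293 cells. Compound series ran for 18 hrs; curves were normalized to T3 and DMSO controls and fitted to yield EC50.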

Assay [7] in a line: qHTS assay for small molecule antagonists of retinoid X receptor alpha signaling (AID 588546; active = well fitted inhibition curve with a large enough effect in the signal ratio, with a control signal flat, not every such curve was filed as active; the % refers to the signal ratio;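 also: cells stimulated with 9-cis-retinoic acid as agonist; % is scaled to controls: 0 for no effect and ±100 for the full control effect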). The settings on record: HEK293T RXRa-UAS-bla, beta-lactamase ratio, antagonist mode; measured here: W530 green channel, cytotoxicity proxy. The method in brief:
(§1)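 Beta-lactamase reporter inhibition, read as CCF4 fluorescence ratio (ex 405, em 460/530 nm) after 2 h at RT. HEK293T UAS-bla cells, 2500/well, were stimulated with 9-cis-RA at 500 or 100 nM final alongside test compound for 18 h at 37 C.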

Assay [8] deals with Retinoic acid receptor RXR-alpha (Homo sapiens) (UniProt P19793). The assay is described as above. The settings on record: HEK293T RXRa-UAS-bla, beta-lactamase ratio, antagonist mode. The method in brief:
as §1

Assay [9] has as its target Thyroid hormone receptor beta (Homo sapiens) (UniProt P10828). Briefly: qHTS assay for small molecule antagonists of thyroid hormone receptor beta signaling (AID 588547; active = well fitted inhibition curve with a large enough effect in the signal ratio, with a control signal flat, not every such curve was filed as active; the % refers to the signal ratio;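 also: cells stimulated with 0.4 nM T3 agonist during compound exposure; series mostly up to about 77 µM; % is scaled to controls: 0 for no effect and ±100 for the full control effect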). The note with it: TR-UAS-bla HEK293, beta-lactamase ratio, antagonist mode, 18 h. The method in brief:
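Inhibition of T3-driven (0.4nM final) beta-lactamase reporter activity was measured over 0.59 nM to 92 uM compound after 18 h at 37 C. The cells were GripTite HEK293 TR-UAS-bla in charcoal/dextran-stripped serum, with CCF4 ratio read-out and IC50 from Hill fits.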

The nature of assay [10]: qHTS assay for small molecule activators of the p53 signaling pathway (AID 651743; active = well fitted activation curve with a large enough effect in the signal ratio, not every such curve was filed as active; the % refers to the signal ratio; also: series mostly up to about 92 µM; % of control where 0% means no effect). The settings on record: HCT-116 p53RE-bla, beta-lactamase FRET ratio, 16 h; activation: stronger effect = higher value. The method in brief: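 Screen for p53 pathway agonists uses stably transfected p53RE-bla HCT-116 cells, 4,000 per well, treated 16 h at 37 C with compounds in DMSO.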
Assay [11] can be described thus: qHTS assay for environmental chemicals that activate the Aryl hydrocarbon Receptor (AhR) signaling pathway (AID 651777). Also: % of control where 0% means no effect; nearly all actives have a fitted effect of over 15% in size. The note with it: 1A2-DRE human hepatoma cells, luciferase, 24 h; activation: stronger effect = higher value. The method in brief:
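Induction of CYP1A2 transcription through AhR is detected by luciferase in 1A2-DRE hepatoma cells. Compounds or DMSO act for 24 hr at 37 C before a 30 min One-Glo step at room temperature.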

Assay [12] concerns the target Peroxisome proliferator-activated receptor alpha (Homo sapiens) (UniProt Q07869). Nature of the assay: qHTS assay for small molecule agonists of the peroxisome proliferator-activated receptor alpha (PPARalpha) signaling pathway (AID 651778). Also: % of control where 0% means no effect. The settings on record: PathHunter PPARalpha complementation, chemiluminescence, 6 h; max response: stronger effect = higher value. Summed up: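 Chemiluminescence from complemented enzyme reported PPARalpha activation in cells after 6 hr of compound treatment at 37 C. The detection reagent was incubated for 60 min at room temperature, and compounds were scored as agonists.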

Assay [13] can be described thus: qHTS assay for small molecule agonists of the antioxidant response element (ARE) signaling pathway measured by Nrf2-dependant transcriptional activity (AID 720636; active = well fitted curve in the direction sought with a large enough effect in the repeat runs; an effect the other way counts as inactive or inconclusive;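 also: HepG2 cells with an ARE-driven luciferase reporter; % of control where 0% means no effect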). Summed up: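 We exposed ARE-luc HepG2 cells, seeded in assay medium with 1% dialyzed FBS and allowed 6 hr to adhere, to test compounds overnight (16 hr, 37 C) before measuring luciferase with ONE-Glo.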

A short description of assay [14]: qHTS assay for small molecule agonists of the antioxidant response element (ARE) signaling pathway measured by Nrf2-dependant transcriptional activity - cell viability counter screen (AID 720653; active = well fitted curve in the direction sought with a large enough effect in the repeat runs; an effect the other way counts as inactive or inconclusive; also: % is scaled to controls: 0 for no effect and ±100 for the full control effect). The note with it: ARE-bla HepG2 viability, CellTiter-Glo ATP luminescence, 16 h; max response: stronger effect = lower value. The method in brief: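 Cytotoxicity counter screen: intracellular ATP quantified by CellTiter-Glo luminescence in the same ARE-bla HepG2 plates, after 16 h compound exposure and a 2 h beta-lactamase substrate step.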

A short description of assay [15]: qHTS assay for cell viability of HEK293 cells (AID 743288). Also: % is scaled to controls: 0 for no effect and ±100 for the full control effect; nearly all actives have a fitted effect of over 50% in size. The note with it: ATP luminescence (CellTiter-Glo), 18 h; max response: stronger effect = lower value. The method in brief:
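Parental HEK293 cells, 2,000 per well, preincubated at least 5 h at 37 C, then exposed to compounds in DMSO for 18 h at 37 C. Viability by CellTiter-Glo ATP luminescence after 30 min at room temperature.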

The nature of assay [16]: qHTS assay for cell viability of the p53RE-bla HCT-116 cell line (AID 743292). Also: % is scaled to controls: 0 for no effect and ±100 for the full control effect; nearly all actives have a fitted effect of over 55% in size. The method in brief:
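In this qHTS counter-screen, metabolically competent p53RE-bla HCT-116 cells were counted via their ATP content. Compounds were applied for 16 h at 37 C and luciferase-coupled luminescence was measured.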

For assay [17], the target named is Nuclear receptor subfamily 1 group I member 2 (Rattus norvegicus) (UniProt Q9R1A7). Briefly: qHTS assay for small molecule activators of the rat pregnane X receptor (rPXR) signaling pathway (AID 651751; call rule not given here; also: 0% is about no effect). The note with it: rPXR reporter cells, luciferase (One-Glo), 24 h.
A short description of assay [18]: qHTS assay for small molecule activators of the human pregnane X receptor (PXR) signaling pathway (AID 720659; call rule not given here; also: 0% is about no effect).
A short description of assay [19]: qHTS assay for small molecule antagonists of peroxisome proliferator-activated receptor delta signaling (AID 588535; active = well fitted inhibition curve with a large enough effect in the signal ratio, with a control signal flat, not every such curve was filed as active; the % refers to the signal ratio;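 as to max response: cells co-treated with a PPAR-delta agonist as stimulator during compound exposure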). The settings on record: HEK293T PPARd-UAS-bla, beta-lactamase FRET ratio, 18 h; 460 nm channel. Summed up:
(§2)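 Cell-based beta-lactamase assay in antagonist mode: 4000 HEK293T PPAR-delta-UAS-bla cells per well, 5 hr preincubation then 18 hr compound incubation at 37 C. IC50 obtained by Hill equation fitting.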

For assay [20], the target named is Peroxisome proliferator-activated receptor delta (Homo sapiens) (UniProt Q03181). The assay is described as above. Summed up:
as §2

Structures are written as SMILES. Inconclusive results are not listed. Calls of active or inactive are those of the source. Unless noted, calls follow the shape of the dose curve; as a rule, active = well fitted curve in the direction sought with a large enough effect; inconclusive = small, poorly fitted or top-dose-only effect, or another doubt; inactive = no such curve, though single readings can be large; an effect the other way counts as inactive or inconclusive.

Chain of Nuclear receptor subfamily 1 group I member 2 (Rattus norvegicus) (Q9R1A7 whole entry, looked up): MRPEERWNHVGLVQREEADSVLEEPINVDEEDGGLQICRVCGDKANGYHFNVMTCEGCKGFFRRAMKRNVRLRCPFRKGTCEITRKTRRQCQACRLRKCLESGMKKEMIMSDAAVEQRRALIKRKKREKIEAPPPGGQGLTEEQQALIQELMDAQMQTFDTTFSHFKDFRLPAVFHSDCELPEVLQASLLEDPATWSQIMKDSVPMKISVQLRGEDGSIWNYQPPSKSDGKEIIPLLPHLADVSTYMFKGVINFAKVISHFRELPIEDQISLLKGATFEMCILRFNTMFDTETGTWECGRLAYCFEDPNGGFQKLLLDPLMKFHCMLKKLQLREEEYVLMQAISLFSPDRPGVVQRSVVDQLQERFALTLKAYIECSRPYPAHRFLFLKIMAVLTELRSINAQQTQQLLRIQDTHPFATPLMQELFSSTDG
Chain of Peroxisome proliferator-activated receptor alpha (Homo sapiens) (Q07869 whole entry, looked up): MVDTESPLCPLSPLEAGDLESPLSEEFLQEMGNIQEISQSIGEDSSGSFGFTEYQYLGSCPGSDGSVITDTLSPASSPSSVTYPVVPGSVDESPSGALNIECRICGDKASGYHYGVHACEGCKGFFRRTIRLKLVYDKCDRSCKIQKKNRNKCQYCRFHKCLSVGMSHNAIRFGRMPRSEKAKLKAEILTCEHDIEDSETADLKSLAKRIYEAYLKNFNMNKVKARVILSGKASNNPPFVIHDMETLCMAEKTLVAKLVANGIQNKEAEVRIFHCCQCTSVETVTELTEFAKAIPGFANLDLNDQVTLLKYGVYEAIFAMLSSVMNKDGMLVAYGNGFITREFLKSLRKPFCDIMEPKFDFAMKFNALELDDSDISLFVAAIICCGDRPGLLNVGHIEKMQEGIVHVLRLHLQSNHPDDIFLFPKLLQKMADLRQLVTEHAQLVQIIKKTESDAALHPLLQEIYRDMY
Chain of Peroxisome proliferator-activated receptor gamma (Homo sapiens) (P37231 whole entry, looked up): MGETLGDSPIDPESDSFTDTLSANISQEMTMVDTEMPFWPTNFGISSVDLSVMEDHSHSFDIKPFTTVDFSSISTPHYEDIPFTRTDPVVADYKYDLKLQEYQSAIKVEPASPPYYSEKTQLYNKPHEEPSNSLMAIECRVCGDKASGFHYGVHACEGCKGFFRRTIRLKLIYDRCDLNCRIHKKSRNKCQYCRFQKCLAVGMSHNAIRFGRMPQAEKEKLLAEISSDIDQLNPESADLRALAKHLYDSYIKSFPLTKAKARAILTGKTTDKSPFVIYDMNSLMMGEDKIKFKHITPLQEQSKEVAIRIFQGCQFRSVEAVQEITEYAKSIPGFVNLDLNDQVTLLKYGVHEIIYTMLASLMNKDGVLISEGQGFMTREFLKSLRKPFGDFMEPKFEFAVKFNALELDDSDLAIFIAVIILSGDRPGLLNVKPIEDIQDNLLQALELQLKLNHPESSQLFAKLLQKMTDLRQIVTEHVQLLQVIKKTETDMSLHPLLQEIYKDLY
Chain of Thyroid hormone receptor beta (Homo sapiens) (P10828 whole entry, looked up): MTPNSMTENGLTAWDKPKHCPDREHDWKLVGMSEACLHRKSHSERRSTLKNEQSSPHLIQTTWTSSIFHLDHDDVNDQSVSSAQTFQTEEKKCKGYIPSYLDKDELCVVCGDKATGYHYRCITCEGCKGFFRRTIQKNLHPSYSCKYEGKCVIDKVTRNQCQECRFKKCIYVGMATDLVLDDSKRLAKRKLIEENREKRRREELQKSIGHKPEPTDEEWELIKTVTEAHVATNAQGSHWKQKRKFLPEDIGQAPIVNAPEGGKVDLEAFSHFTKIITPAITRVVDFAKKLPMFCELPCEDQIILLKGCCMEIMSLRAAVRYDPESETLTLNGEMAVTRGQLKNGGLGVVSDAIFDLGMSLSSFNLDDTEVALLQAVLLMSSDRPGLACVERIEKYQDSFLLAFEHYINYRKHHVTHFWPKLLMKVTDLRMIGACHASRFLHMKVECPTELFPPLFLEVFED
Chain of Glucocorticoid receptor (Homo sapiens) (P04150 whole entry, looked up): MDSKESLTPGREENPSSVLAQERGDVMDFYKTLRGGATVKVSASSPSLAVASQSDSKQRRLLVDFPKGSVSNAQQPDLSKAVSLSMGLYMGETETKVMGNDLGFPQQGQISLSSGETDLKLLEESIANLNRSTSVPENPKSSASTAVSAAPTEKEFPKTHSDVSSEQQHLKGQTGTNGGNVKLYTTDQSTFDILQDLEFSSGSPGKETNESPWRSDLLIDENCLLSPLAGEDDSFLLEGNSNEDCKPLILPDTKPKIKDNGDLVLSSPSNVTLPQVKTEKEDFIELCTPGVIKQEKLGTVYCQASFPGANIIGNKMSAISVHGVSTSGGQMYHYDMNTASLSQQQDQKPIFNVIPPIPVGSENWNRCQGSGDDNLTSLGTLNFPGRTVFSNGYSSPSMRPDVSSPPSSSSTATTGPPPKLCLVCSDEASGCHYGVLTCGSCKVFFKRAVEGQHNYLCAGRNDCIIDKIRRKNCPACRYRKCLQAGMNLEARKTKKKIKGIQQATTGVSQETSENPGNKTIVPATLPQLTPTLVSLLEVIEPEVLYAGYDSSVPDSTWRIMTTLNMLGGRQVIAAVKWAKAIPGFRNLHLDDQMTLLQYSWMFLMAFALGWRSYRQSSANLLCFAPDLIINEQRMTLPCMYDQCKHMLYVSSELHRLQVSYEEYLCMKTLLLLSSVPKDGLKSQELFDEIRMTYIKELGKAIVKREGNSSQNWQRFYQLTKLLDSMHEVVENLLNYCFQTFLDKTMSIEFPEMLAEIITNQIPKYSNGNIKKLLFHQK
Chain of Retinoic acid receptor RXR-alpha (Homo sapiens) (P19793 whole entry, looked up): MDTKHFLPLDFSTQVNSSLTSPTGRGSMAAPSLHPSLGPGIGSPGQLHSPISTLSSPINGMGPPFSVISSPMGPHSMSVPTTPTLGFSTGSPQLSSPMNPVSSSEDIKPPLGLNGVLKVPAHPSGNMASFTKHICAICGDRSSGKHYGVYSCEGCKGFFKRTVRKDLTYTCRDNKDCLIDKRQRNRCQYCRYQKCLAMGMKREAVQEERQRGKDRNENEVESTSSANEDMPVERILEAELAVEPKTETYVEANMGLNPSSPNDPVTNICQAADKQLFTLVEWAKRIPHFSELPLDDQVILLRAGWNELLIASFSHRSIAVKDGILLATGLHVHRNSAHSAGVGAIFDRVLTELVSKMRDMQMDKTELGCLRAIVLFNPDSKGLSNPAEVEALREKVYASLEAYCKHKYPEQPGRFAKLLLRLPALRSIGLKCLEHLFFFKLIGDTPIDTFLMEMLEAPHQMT
Chain of Estrogen receptor (Homo sapiens) (P03372 whole entry, looked up): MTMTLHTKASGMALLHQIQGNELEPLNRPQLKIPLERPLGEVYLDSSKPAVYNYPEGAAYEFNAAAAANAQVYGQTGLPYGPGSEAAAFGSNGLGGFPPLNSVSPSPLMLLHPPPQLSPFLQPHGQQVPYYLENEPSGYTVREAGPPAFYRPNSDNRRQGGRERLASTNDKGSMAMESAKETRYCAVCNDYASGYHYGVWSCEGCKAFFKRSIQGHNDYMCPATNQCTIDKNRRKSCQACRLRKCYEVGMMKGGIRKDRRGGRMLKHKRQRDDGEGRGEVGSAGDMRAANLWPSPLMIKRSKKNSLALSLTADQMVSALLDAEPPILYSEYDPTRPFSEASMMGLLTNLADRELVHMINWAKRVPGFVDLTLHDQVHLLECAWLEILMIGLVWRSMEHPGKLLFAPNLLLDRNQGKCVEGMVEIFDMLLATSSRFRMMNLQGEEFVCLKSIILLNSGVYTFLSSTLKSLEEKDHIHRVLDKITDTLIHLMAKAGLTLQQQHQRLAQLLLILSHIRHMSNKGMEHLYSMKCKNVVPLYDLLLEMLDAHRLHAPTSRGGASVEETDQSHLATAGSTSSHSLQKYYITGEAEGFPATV
Chain of Peroxisome proliferator-activated receptor delta (Homo sapiens) (Q03181 whole entry, looked up): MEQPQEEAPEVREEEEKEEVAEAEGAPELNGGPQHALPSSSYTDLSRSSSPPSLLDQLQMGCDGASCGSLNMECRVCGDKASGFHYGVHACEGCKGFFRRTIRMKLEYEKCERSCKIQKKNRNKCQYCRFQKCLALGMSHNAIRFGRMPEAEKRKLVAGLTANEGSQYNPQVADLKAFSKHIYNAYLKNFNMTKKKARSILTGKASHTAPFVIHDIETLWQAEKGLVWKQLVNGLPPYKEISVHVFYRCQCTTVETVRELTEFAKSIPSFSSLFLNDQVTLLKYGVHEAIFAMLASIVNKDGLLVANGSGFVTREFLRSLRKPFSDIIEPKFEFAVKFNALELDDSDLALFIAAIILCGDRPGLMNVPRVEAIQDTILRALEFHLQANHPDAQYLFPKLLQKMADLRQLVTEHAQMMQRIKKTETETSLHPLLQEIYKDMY

With `CCOC(=O)CC(O)(CC(=O)OCC)C(=O)OCC`, the Potency entry in assay [1], in assay [2], in assay [6], in [13] and in assay [16] was “inactive” in each case. Further, the activation in [3] is -0.518% (inactive); in [10], -0.036% (inactive); in assay [11], 0.341% (inactive). Further, the compound was called inactive in assay [4] and in assay [18]. The max response is -10.3% in [5]; -3.18% in [7]; -3.42% (inactive) in assay [8]; 0.853% (inactive) in assay [12]; -8.63% (inactive) in [14]; 3.07% (inactive) in assay [15]. Also, in assay [17], the max response is -0.162% (inactive). Besides, the activity change % (negative = inhibition) in assay [9] is 13% (inactive).

Consider `CC(C)(C)C1CCC(O)CC1` (stereo unspecified), for which the Potency result in assay [1], in assay [2], in assay [20], in [6], in assay [13] and in assay [16] was “inactive” in each case. In addition, the activation in assay [3] is -9.45% (inactive); in assay [10] it was -3.97% (inactive). The max response in assay [19] was -7.35%; in assay [7] it was -0.1%; in [8] it was 3.31% (inactive); in [14] it was 2.04% (inactive); in [15], 1.92% (inactive); in [17], 1.71% (inactive). In addition, the compound was called inactive in assay [4] and in [18]. For the same compound, in assay [9], the activity change % (negative = inhibition) was -2.02% (inactive).

Turning to `CN(C)C(=O)Nc1ccccc1`, the Potency entry in [1], in assay [2], in [20], in [6], in [13] and in assay [16] was “inactive” each time. In addition, the max response in assay [19] is 13.2%; in [5], -10.1%; in assay [7] it was -0.672%; in assay [8], -1.05% (inactive); in assay [12] it was -2.12% (inactive); in assay [14] it was 1.07% (inactive). In addition, the max response in assay [15] was 1.22% (inactive); in assay [17], 1.09% (inactive). Further, the result in assay [4] and in assay [18] was inactive. Besides, in assay [9], the activity change % (negative = inhibition) is -24.6% (inactive). Also, the activation in [11] is 2.58% (inactive).

For `CCOC(=O)COc1cc(-n2ncc(C(F)(F)F)c(C)c2=O)c(F)cc1Cl`, the Potency entry in assay [1], in [20], in assay [6] and in [13] was “inactive” throughout. Besides, the activation in [3] was 13.3% (inactive); in assay [10], 2.36% (inactive); in [11], -2.83% (inactive). Moreover, the max response is -4.58% in [19]; 9.89% in assay [5]; 9.1% (inactive) in [14]; 2.7% (inactive) in assay [15]; -8.22% (inactive) in assay [17]. In addition, the result in assay [4] and in assay [18] was inactive. For the same compound, in assay [9], the activity change % (negative = inhibition) was -20.3% (inactive).

Take `CCCCCCCCCCCCCCO`: the Potency entry in assay [1], in [2], in assay [13] and in [16] was “inactive” each time. In addition, the result in assay [4] and in assay [18] was inactive. For the same compound, the max response in [5] is -4.48%; in [7], -1.57%; in [8], 6.98% (inactive); in [12] it was 6.84% (inactive); in assay [14] it was 4.22% (inactive); in [15], -0.0211% (inactive). Further, in assay [17], the max response is 0.238% (inactive). The activity change % (negative = inhibition) in assay [9] was 8.79% (inactive). Moreover, the activation in [10] was -1.8% (inactive); in assay [11], 0.688% (inactive).

With `CC(=O)OC(C)(C)C1CC=C(C)CC1` (stereo unspecified), the Potency result in [1], in [2], in assay [20], in assay [13] and in [16] was “inactive” in each case. In addition, the max response in assay [19] was -21.5%; in [5], -9.79%; in assay [7], -19.2%; in [12] it was -5.04% (inactive); in [14], -6.08% (inactive); in [15], -11.3% (inactive). The max response in [17] is -1.76% (inactive). The outcome in assay [4] and in assay [18] was inactive. Further, the activity change % (negative = inhibition) in assay [9] is -6.17% (inactive). For the same compound, the activation was -1.29% (inactive) in assay [10] and -2.57% (inactive) in [11].

(Values after PubChem BioAssay (NCATS).)
